# Laboratory results: PubChem BioAssay AID2685 (National Center for Advancing Translational Sciences (NCATS), 2010)
# In all, about 320,000 compounds went through this assay and about 2,100 (0.66%) were called active. Roughly 53% stayed inconclusive and do not appear here. The call rests on the fitted dose curve; in most records, active means well fitted inhibition curve with a large enough effect in the signal ratio, with a control signal flat (not every such curve was filed as active); inconclusive means small, poorly fitted or top-dose-only effect, or effect the other way, or a change in a side signal; inactive means flat fitted curve, though single readings scatter; the % refers to the signal ratio. What follows is part of a selection rich in actives, with near analogues and random picks from the rest.
# Test: qHTS Assay for Lipid Storage Modulators in Drosophila S3 Cells;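 on cell number change: cells counted by Cell Tracker Red CMTPX staining in the red channel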; on lipid storage change, negative = inhibition: on the % scale 0 is the no-effect control and ±100 the full control effect
# Settings: BODIPY lipid droplet fluorescence, 18-24 h, cells fed with added oleic acid; cell number change: measured here: cell count max response; series mostly up to 46.1 µM; lipid storage change, negative = inhibition: at the top concentration
# How it was run: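 Laser-scanning cytometry quantifies lipid droplet accumulation (500–530 nm total intensity; droplet/cell object ratio) in oleic acid-fed (400 uM added) Drosophila S3 cells treated with a concentration series. 20 uM Triacsin C defined 100% inhibition.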
# Potency means the concentration at half of the fitted maximal effect.
SMILES,"lipid storage change, negative = inhibition",cell number change [%],outcome,Potency
CCN(C(=O)COC(=O)c1cc(=O)c2ccccc2o1)c1c(N)n(Cc2ccccc2)c(=O)[nH]c1=O,-18.7% (inactive),–,–,–
Cc1cc(=O)n2nc(N3CCC(C(=O)N4CCN(C)CC4)CC3)sc2n1,–,5.43,–,6.51 µM (active)
N/C(=N\OC(=O)C1CCCCC1)c1cccnc1,2.61% (inactive),-2.17,–,–
O=C(COc1nsnc1N1CCOCC1)N1CCOCC1,–,-23.3,inactive,–
COc1cccc(C2CCCN2Cc2nc(CC3CC3)no2)c1 (stereo not given),13.7% (inactive),-10.7,–,–
O=C(O)c1ccc(NS(=O)(=O)c2ccc(N3CCCC3)c([N+](=O)[O-])c2)cc1,–,8.51,inactive,–
CCOC(=O)c1c(NC(=O)c2ccccc2C(=O)O)sc2c1CCC2,–,7.14,inactive,–
CC1(C)CCC(C)(C)NC(=S)N1,–,-5.67,inactive,–
CCCCC(C)n1[nH]c(=O)cc1N (stereo not given),–,-24.5,–,25.9 µM (active)
O=C(Nc1cccc(O)c1)c1ccc(NC(=O)C2CCCO2)cc1 (stereo not given),–,-1.32,inactive,–
C=CCn1c(CNC(=O)c2ccccc2F)nnc1SCC(=O)NC(C)c1ccccc1 (stereo not given),9.08% (inactive),1.35,–,–
O=C(COC(=O)CC1CCCC1)Nc1ccc(Cl)cn1,-8.5% (inactive),2.11,–,–
O=C(NC12CC3CC(CC(C3)C1)C2)c1cnccn1,-13.2% (inactive),3.24,–,–
CCCN(c1ccccc1C(=O)O)S(=O)(=O)c1ccc2c(c1)n(C)c(=O)n2C,7.64% (inactive),4.38,–,–
COc1cccc2cc(C(=O)N3CCN(c4ccc(C)cc4C)CC3)c(=O)oc12,–,12.9,inactive,–
CC(=O)c1cccc(NC(=O)C2=CC(c3cccs3)=NS(=O)(=O)N2C)c1,–,–,inactive,–
O=c1[nH]c2ccc(S(=O)(=O)N3CCCCC3)cc2o1,3.63% (inactive),2.33,–,–
Cc1ccc(CNC(=O)C(Cc2ccccc2)NS(=O)(=O)c2cccs2)cc1 (stereo not given),–,–,inactive,–
CCCc1cc(=O)oc2cc(C)cc(OCC(=O)NCc3ccccn3)c12,–,6.85,–,11.6 µM (active)
CC(=Nc1ccc(Br)cc1)c1sc2ccccc2c1O,–,–,inactive,–
CN(C)c1cccc(C(=O)NCc2ccccc2Cl)c1,–,–,inactive,–
CCn1c(=Nc2ccc(N3CCOCC3)cc2)ccc2ccccc21,–,-184,–,9.2 µM (active)
C/C=C(\CS(=O)(=O)c1ccccc1)S(=O)(=O)c1ccccc1,–,-14.9,–,5.17 µM (active)

SMILES,"lipid storage change, negative = inhibition",cell number change [%],outcome,Potency
Cc1cccc(C(=O)N2CCN(c3ncnc4c3cnn4-c3ccccc3)CC2)c1,-9.57% (inactive),-21.5,–,–
Cc1ccc(OCCC(=O)OCC(=O)Nc2ccc(Cl)cn2)cc1,6.81% (inactive),-15.3,–,–
O=C1C=CC(=O)N1Cc1ccccc1,–,-23.7,–,4.11 µM (active)
COc1ccc(Nc2nc(Cl)nc(Nc3ccc(OC)cc3OC)n2)c(OC)c1,-9.46% (inactive),-11.9,–,–
CNC(=O)c1[nH]nc2c1CCc1ccccc1-2,–,13.3,inactive,–
CCOC(=O)CN(C(=O)CSc1nnc(-c2ccncc2)n1CCCOC)c1ccccc1,-0.702% (inactive),-3.7,–,–
COc1cc(/C=C2\SC(=S)N(CCCCC(=O)O)C2=O)ccc1OS(=O)(=O)c1ccc(C)cc1,–,-25.4,–,20.6 µM (active)
CCOC(=O)COc1ccccc1C(=O)c1cnn(-c2ccccc2)c1,8.31% (inactive),3.88,–,–
CCN(CC)C(=O)C1CCN(S(=O)(=O)c2ccc(-n3cnnn3)cc2)CC1,-3.69% (inactive),1.39,–,–
CN(C)CCCCOc1ccccc1-c1ccccc1,-7.9% (inactive),-4.23,–,–
CC(C)(C)NC(=O)CCc1nnc(Cc2c[nH]c3ccccc23)o1,–,-0.239,inactive,–
O=C(c1ccco1)N1CCCC(c2nc3c(nnn3Cc3ccccc3)c(=O)[nH]2)C1 (stereo not given),7.52% (inactive),1.8,–,–
COc1ccc(NC(=O)COC(=O)c2c3c(nc4ccccc24)CCCC3)cc1,-1.44% (inactive),-10.5,–,–
CN(CC(=O)Nc1ccccc1Cl)C(=O)Cn1nnc(-c2ccc(F)cc2)n1,–,–,inactive,–
CCCCN1C(=O)NC(NC(=O)C2CC2)(C(F)(F)F)C1=O (stereo not given),0.363% (inactive),15,–,–
CC(=O)c1ccc(NC(=O)Nc2ccc(S(=O)(=O)N3CCCC3)cc2)cc1,–,-4.34,–,9.2 µM (active)
CCC(C(=O)Nc1ccc2c(c1)OCCO2)n1c(=O)[nH]c2ccccc2c1=O (stereo not given),–,-11.6,inactive,–
CCOC(=O)C(N)CSC1CC(=O)N(c2ccc(C(=O)OC)cc2)C1=O (stereo not given),–,8.08,inactive,–
Cn1c(SCc2cccc(C#N)c2)nc2ccccc2c1=O,3.49% (inactive),7.25,–,–
CCN1C(=O)[C@@H]2[C@@H](c3ccc(-c4ccc5c(c4)OCO5)c(OC)c3)N3CCCC[C@@]3(C(=O)OC)[C@@H]2C1=O,–,–,inactive,–
CC(=O)c1cccc(NCC(=O)Nc2cccc(S(=O)(=O)N3CCCCC3)c2)c1,24.6% (inactive),13.3,–,–
CC(=O)Nc1ccc(NC(=S)NC(=O)/C=C/c2ccco2)cc1,–,-27.7,–,4.61 µM (active)
Cc1nn(-c2ccccc2)c2[nH]c(=O)c(CNc3ccc(N4CCOCC4)cc3)cc12,21.5% (inactive),-0.634,–,–
